Laboratory results: PubChem BioAssay AID1347426 (Functional Genomics Laboratory (NCATS/FGL), 2020)
About 1,400 (4.5%) of roughly 31,000 sequences were called active. This excerpt belongs to a sample that is enriched for actives. Values without a mark were called inactive.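 The calls were made as follows: active = median seed-adjusted z-score above 1 or below -1; inactive = the rest.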

Assay: Novel Modifiers of Survival Motor Neuron (SMN) Protein: Gene Identification via Genome-wide siRNA Screen
Conditions: HEK293T SMN2-luciferase reporter, siRNA knockdown, 72 h; actives lie on both sides
Text: Spinal muscular atrophy (SMA) is the most common neuromuscular autosomal recessive disorder and one of the leading genetic causes of infant death. SMA results from mutations inducing loss of function or deletion in the survival of motor neuron-1 gene (SMN1), leading to deficiency of the survival motor neuron (SMN) protein. Although a second nearly identical gene, SMN2, is retained in humans, its expression primarily produces an aberrantly spliced isoform that is largely unstable and quickly degraded. We performed a genome-wide RNAi screen using a cell-based reporter assay to identify genes and pathways that modulate SMN protein stability. The screen identified over 200 genes that led to the greatest increase or decrease in luciferase expression.
Using HEK293T cells stably expressing a luciferase reporter that combines the promoter and splicing based cassettes in tandem with the major portion of the native SMN2 cDNA with luciferase, we performed a genome-wide RNAi screen to identify modulators of SMN protein levels. Luciferase is expressed when full-length SMN protein is generated with luminescence signal proportional to SMN protein levels. Our luciferase-based reporter assay was used to screen Ambion Silencer Select Human Druggable Genome siRNA library (10418 genes, 3 unique siRNAs per gene) using lipid-based reverse transfection.
Briefly, 1 pmol of each siRNA was spotted to a well of a 384-well plate (Corning, Corning, NY) and 20 microL of serum-free DMEM containing […] of Lipofectamine RNAiMax (Life Technologies, Carlsbad, CA) was then added to each well. Transfected cells were maintained at 37 degrees C in 5% CO2 for 72 hours, 20 microL of ONE-Glo Reagent (Promega) was added to wells for luciferase quantification. Raw luminescence reads were normalized to Ambion(R) Silencer(R) Negative Control #2 siRNA, then log10 transformed. A robust statistical measure of median absolute deviation (MAD) to standardize siRNA activities from each screen. Common Seed Analysis was used to help prioritize clean hits as opposed to those appearing to arise from seed based off-target effects. Candidate modulators were defined as the genes having a MAD score greater than 1.0 or less than -1.0.

Row | Sequence | median seed-adjusted z-score
1 | GAUACUACCCUGAUCAUAUTT against TMTC3 | 0.266
2 | CACUCGAAAUUUUGAAGCATT against CHD4 | 0.625
3 | GGGUCAUUCUAUGGGCAAATT against OGFOD2 | 0.493
4 | GUCACGUACUCGCUGCUGATT against SMAD6 | -0.167
5 | GAUGCAAACUAGUCCUGAATT against MLC1 | -0.284
6 | CGGGAGAAGUCCUACCUGUTT against KIF19 | 0.342
7 | AACUUGUCGCUGCCCAAUATT against ABCA2 | -1.18 (active)
8 | GAGCAGUACUGGGAAGAGATT against CARD14 | -0.104
9 | AGAUACUCACGGACAUUAUTT against COASY | 0
10 | GGACUAAGUGAAGAGCUUATT against NFYB | -0.29
11 | GGAAGCUCCUUGUCAAGAUTT against MECP2 | -0.332
12 | AAAUCGAUCAGAUCAACAATT against CDC2L1 | -1.14 (active)
13 | CUAAAGAGGUCAACAUUGATT against RGS16 | 0
14 | ACUCUAUCCUUGCUUUGCATT against ZNF219 | 0.127
15 | AGAGGAACUUUAUUCUUGATT against HNRNPUL2 | -0.0273
16 | GAACCAAAUUGUACGAGAATT against IRX3 | -0.285
17 | UAAACUCGUUAGUCAAUUATT against SLC7A9 | 0.194
18 | GGAUAUUAAGGACAGGAAATT against RAN | -3.09 (active)
19 | GACUCAUAUGGACCAGUUATT against ZNF460 | -0.302
20 | CGCAUUCUCCAGUCGCACATT against KRT81 | -0.0955
21 | GCACUAGCAGAGUCCGAAATT against OPRK1 | -1.08 (active)
22 | CGAAGGAUAUCUAUCAUCATT against NXF1 | -4.46 (active)

Row | Sequence | median seed-adjusted z-score
23 | ACACCUCACUCAUCCUCUUTT against GNAZ | -0.604
24 | GGAUGAGAAAGUCGUGAAATT against TSHZ2 | -0.361
25 | GAGACAAGCUUCAACCACATT against SERPINA5 | -1.01 (active)
26 | GAAUGAGGUUGACUUCUAUTT against CASQ2 | 0.4
27 | CCAUGUACGUCAUCCCAUUTT against PCK1 | -0.401
28 | GGACCUUUUUGUUAAGUCATT against RASD1 | 0.674
29 | CAUCAGGAAUUACGGGACATT against GPR123 | 0
30 | CCCAAUAUGUGCGGAUUAATT against DSC3 | 0.18
31 | GCCUUAAGGUAUUCGUGUATT against EXTL1 | 0
32 | CGAUGGGUCUGUGCACAAATT against TGM2 | 0.413
33 | UGAGAAUUGUGGAUCCGGATT against CSTF2 | 0.586
34 | GCAGAAAGGUGUAACAUAATT against DDI2 | 1.27 (active)
35 | GGACUUUGAUUGCUAGCAATT against CTRC | -0.104
36 | GGAACACGCAUGUCUGGAATT against NOS1 | 0.0195
37 | CCGUGUUCAUUCCUUUUCATT against ZFP41 | 0
38 | GGCAAAAUCUGGACACCAUTT against TFAP4 | -0.0515
39 | GGCUAACAAUUUGUCCAGUTT against SEC22B | -0.106
40 | GAAGCUACGUUGACUAUUUTT against HRC | 1.06 (active)
41 | CCUCGACAGUGAAUGCAAATT against ABCF3 | 0.0759
42 | GGAUGUAUUGUCGCCUGUATT against RENBP | 0.587
43 | GCUCAAUUGUCGAUCUUUATT against ERO1LB | 0.565
44 | AGACCACCUUCAUCCGACATT against EHD1 | -0.616

Row | Sequence | median seed-adjusted z-score
45 | CAAUGGUCCAAGUCUAACATT against EEF1E1 | -1.45 (active)
46 | GUACAGCUCUUAUCGUUCATT against PPRC1 | 0
47 | GCCCUACAUGGUAAAUUCATT against GTDC1 | 0.2
48 | GUCCCGCAGAUUCAACAAATT against SSBP3 | 0.00592
49 | GAUCAUCUCUGAAACAGCATT against GYG1 | 0.119
50 | AGAACAACGUGAAGGCACATT against TNPO2 | 0.0785
51 | GCAUAAAUGAAAUCUCGGATT against ZMYND8 | -0.065
52 | AGCAGGCUUUGAUCAUUGATT against FKBP6 | -1.12 (active)
53 | GAUCUACCCUGCUCACGAUTT against ETHE1 | 0
54 | GCGACUUCAUGAUAGCAUATT against CAMK2D | 0.0676
55 | GAAGGAGCAGGAUUACCAATT against TMED4 | -0.895
56 | GUGCUACAAUUGUACAGUATT against CREM | -2.37 (active)
57 | UGUUCAGCCUUGACUCAAATT against RHOU | -1.44 (active)
58 | GGAGAGCUGUGAAAAGUCATT against CCR8 | -0.206
59 | GACUGUGAGACUUACCAUATT against MED20 | -1.66 (active)
60 | CCUUCUCAAUGGAUUCCAATT against VN1R1 | 0.531
61 | GGACCUUGUUAACAGUGGATT against APOBEC1 | -0.323
62 | CUCUAGGAGUGACCACGAATT against LYPLAL1 | -0.425
63 | CCAAGAUUGUCACUCUGGATT against E2F7 | -0.0972
64 | GCCUGAAUGCAGCCCAGUUTT against SP2 | -0.617
65 | UGACCAUCGUCUACAAGAATT against COPZ2 | -1.23 (active)
66 | GUCUAUGAAUUGGACAAGATT against PGAM1 | -0.234

Row | Sequence | median seed-adjusted z-score
67 | GGUGGAAGUGGUCAACGUATT against DUSP21 | -0.0724
68 | CAAGGACAAAUUUCCCGUUTT against HOXD8 | -0.883
69 | GUGCUAAAUUUAGCUCAAATT against IL2 | 0.0694
70 | CAAAGUGGAUUCAAAGAUUTT against PRKCH | 0.761
71 | GCGGCUCCAUUUACCAGAATT against VDAC1 | 0.133
72 | GAGUGGAAAUUUCACCUAUTT against IFNAR2 | -0.219
73 | GGCUCAUUGAGACGACUGATT against RCADH5 | -0.158
74 | CUAGAGUAUUUUGAUCUAATT against FAT2 | -0.286
75 | CGAUGUCAGUUUCUAGUAATT against USP42 | -0.0125
76 | CGGGUACAAGGAUUGGUUUTT against ROM1 | 0.41
77 | GAGAAGUCGAGGCUCUUUATT against WNT6 | 0.027
78 | GCCUAGAGCUAAGUACCAATT against CHUK | -0.613
79 | UGGAAUACAUGGAUCAGAATT against HEPACAM | -0.063
80 | GCACCAUUACUAUAGAGGATT against PTH2R | -0.492
81 | CCAACUAUCAGUGACCGUATT against CYP17A1 | -1.39 (active)
82 | GGAGUGCGAUGGACAAUUUTT against LCT | 0.411
83 | CCUUAGUUCUUCCUCGGAATT against PARP12 | -0.287
84 | CGCCCGCGAUUACUACCAUTT against HSPA12B | -0.141
85 | GACCAAAAUUUGGAUACAATT against CTSL2 | -1.04 (active)
86 | GGCAGAGCCUGACCACUUUTT against LOC100137047-PLA2G4B | -0.022
87 | CCCAGUUCCUGCUAUCUCATT against POU2F3 | -1.53 (active)
88 | GUAGAUAUGUGGAAACGGATT against FAM48A | -0.506

Row | Sequence | median seed-adjusted z-score
89 | GCAACGGUGCUUUCCCAGATT against CASKIN1 | 0.555
90 | GCACUUGUAAGAACUGGUATT against POSTN | -0.45
91 | GCAUGCAGCCUUGAAGAUATT against CRYZL1 | 0.0481
92 | GAUAUUUGAUUGAUGUAGATT against DUSP11 | -0.0184
93 | GUUGCAAACUUAUCGAGGATT against CCT2 | -0.0508
94 | ACAGCAUUGUCAUUAGACATT against UBR5 | 0.114
95 | GAAUGUGACAAUACAUUUATT against ZNF431 | 0.00537
96 | AGCAUGUGGUAGACGAGAATT against RGS19 | 0.295
97 | GGAGGUGACCUUCCAGGAATT against RAB17 | 0.473
98 | GGAAAAUCAUUGUGCUAAUTT against VN2R1P | -0.25
99 | AGCCUAUGGUCGGAACGAATT against APOBEC3F | -0.315
100 | CCAUCGUUCUGGGAAUUCUTT against CD6 | -0.33
101 | CACAGAUUCGAGAAAUUCATT against SF3B1 | -3.65 (active)
102 | GGCAGAUAACUGAACGAGATT against HECW2 | 0.38
103 | CAGGCGCCUGAAGUACAUATT against SLC35A2 | 1.06 (active)
104 | CCAAGACUCCAACCAUUUUTT against IKZF4 | -0.426
105 | CGAAAACUGAUACACUUGATT against KSR2 | -0.371
106 | CGUUAUCUUCAUCACCUAUTT against ABCC10 | -1.56 (active)
107 | CACUUUAGAUGAUAUCAGATT against PPP3CA | 0.74
108 | CACCUACGAUAGCUACUAUTT against NKTR | -1.1 (active)
